Measured values reported in PubChem BioAssay (NCATS).
Records with an inconclusive call do not appear. Calls of active or inactive are those of the source. Calls come from the whole dose curve; as a rule, active = well fitted inhibition curve with a large enough effect; inconclusive = small, poorly fitted or top-dose-only effect; inactive = flat fitted curve, though single readings scatter. Where a SMILES comes first, the peptide text is derived from it.

Columns and labels:
Assay in all cases: Cytotoxic Profiling of Annotated Libraries Using Quantitative High-Throughput Screening (AID 1296008); note: nearly all actives have a fitted effect of over 60% in size
Conditions in all cases: Five cell lines viability, CellTiter-Glo ATP luminescence, 48-72 h; max response: hits give low values
CRL-7250 = normal cell line; test system: CRL-7250
Summary of the method: (§1)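 Cytotoxicity was measured as CellTiter-Glo ATP luminescence, read after 10 min at room temperature. Compound treatment of the cells lasted 48 or 72 hr at 37 degrees Celsius in a qHTS format.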

HEK293 = test system: HEK293
Summary of the method: as §1

HaCat = test system: HaCat
Summary of the method: as §1

KB-3-1 = test system: KB-3-1
Summary of the method: as §1

NIH3T3 = test system: NIH3T3
Summary of the method: as §1
% is set by controls: 0 for no effect and ±100 for the full control effect; potency is the fitted concentration of half-maximal effect.

O=C(/C=C/c1ccc(O)cc1)OC[C@H]1O[C@@H](O/C(=C\c2ccccc2)C(=O)O)[C@H](O)[C@@H](O)[C@@H]1O
inactive: outcome (CRL-7250) | max response (HEK293) -7.06% | outcome (HaCat) | outcome (KB-3-1) | max response (NIH3T3) 4.52%

C/C=C1/[C@H](O[C@@H]2O[C@H](CO)[C@@H](O)[C@H](O)[C@H]2O)OC=C(C(=O)OC)[C@H]1CC(=O)OCCc1ccc(OC(=O)C[C@@H]2C(C(=O)OC)=CO[C@@H](O[C@@H]3O[C@H](CO)[C@@H](O)[C@H](O)[C@H]3O)/C2=C/C)cc1
inactive: max response (CRL-7250) -8.75% | max response (HEK293) -1.34% | outcome (HaCat) | outcome (KB-3-1) | max response (NIH3T3) 2.32%

O=C(OC[C@H]1O[C@H](O[C@]2(CO)O[C@H](CO)[C@@H](O)[C@@H]2O)[C@H](O)[C@@H](O)[C@@H]1O)c1ccc(O)cc1
inactive: max response (CRL-7250) -3.61% | max response (HEK293) 1.1% | outcome (HaCat) | max response (KB-3-1) 0.316% | max response (NIH3T3) -10.5%

CSCC1OC(n2cnc3c(N)ncnc32)C(O)C1O (stereo not given)
inactive: outcome (CRL-7250) | outcome (HEK293) | max response (HaCat) 2.69% | outcome (KB-3-1) | max response (NIH3T3) -0.346%

COc1c(C)c(OCC=C(C)C)cc2c1COC2=O
inactive: max response (CRL-7250) -4.58% | max response (HEK293) 3.79% | outcome (HaCat) | max response (KB-3-1) 4.15% | max response (NIH3T3) 2.66%

C=C1C2(C)CC3C4(C)OC(C5OC56C4=CC(=O)OC6(C)C)C3(C)C13C(=O)OC(C)C3(O)C2=O (stereo not given)
inactive: max response (CRL-7250) -6.5% | max response (HEK293) -4.51% | outcome (HaCat) | max response (KB-3-1) 7.16% | max response (NIH3T3) 2.35%

Cc1cc(C)c2nc(-c3ccccn3)cc(C(=O)Nc3ccc(S(=O)(=O)Nc4onc(C)c4C)cc3)c2c1
inactive: max response (CRL-7250) -3.09% | max response (HEK293) -20.7% | outcome (HaCat) | max response (KB-3-1) 1.46% | max response (NIH3T3) 1.48%

CC1=CC(=O)[C@]2(O[C@@H]3O[C@@H](C)[C@H](O)[C@@H](O)[C@H]3O)C=CO[C@@H](O[C@@H]3O[C@H](CO)[C@@H](O)[C@H](O)[C@H]3O)[C@H]12
inactive: outcome (CRL-7250) | max response (HEK293) -3.6% | outcome (HaCat) | outcome (KB-3-1) | outcome (NIH3T3)

CC(C)C[C@H](NC(=O)[C@@H]1O[C@H]1C(=O)O)C(=O)NCCCCN=C(N)N
inactive: max response (CRL-7250) -9.88% | max response (HEK293) -19.1% | outcome (HaCat) | max response (KB-3-1) 2.43% | max response (NIH3T3) 0.0799%

CC1(C)CCC2(C(=O)O)C(O)CC3(C)C(=CCC4C5(C)CCC(OC6OC(CO)C(O)C(O)C6OC6OC(CO)C(O)C(O)C6OC6OCC(O)(CO)C6O)C(C)(C)C5CCC43C)C2C1 (stereo not given)
inactive: max response (CRL-7250) -4.69% | max response (HEK293) -13.6% | outcome (HaCat) | outcome (KB-3-1) | outcome (NIH3T3)

CC1CCC2(C(=O)O)CCC3(C)C(=CCC4C5(C)CCC(O)C(C)(C(=O)O)C5CCC43C)C2C1(C)O (stereo not given)
inactive: max response (CRL-7250) -10.9% | max response (HEK293) -11.5% | outcome (HaCat) | max response (KB-3-1) 3.72% | outcome (NIH3T3)

OC[C@H]1O[C@@H](OCCc2ccccc2)[C@H](O[C@@H]2OC[C@@H](O)[C@H](O)[C@H]2O)[C@@H](O)[C@@H]1O
inactive: outcome (CRL-7250) | max response (HEK293) 4.26% | outcome (HaCat) | max response (KB-3-1) 9.19% | outcome (NIH3T3)

C[C@@H]1[C@H](O)[C@@H]2OC(=O)C3=C2[C@H](CCC3)[C@@]12C[C@@H](c1ccoc1)OC2=O
inactive: max response (CRL-7250) 4.91% | max response (HEK293) -1.21% | max response (HaCat) -22.1% | outcome (KB-3-1) | outcome (NIH3T3)

C[C@@H]1CCC2C(C)(C)[C@H](O)[C@H](O)C[C@]2(C)[C@@]12Cc1c(O)cc3c(c1O2)CN(CCCC(=O)O)C3=O (stereo not given in full)
inactive: max response (CRL-7250) -7.06% | max response (HEK293) -1.57% | outcome (HaCat) | max response (KB-3-1) 3.58% | max response (NIH3T3) 4.1%

C=Cc1ccc(O[C@@H]2O[C@H](CO[C@@H]3O[C@@H](C)[C@H](O)[C@@H](O)[C@H]3O)[C@@H](O)[C@H](O)[C@H]2O)cc1
inactive: max response (CRL-7250) -5.44% | max response (HEK293) -5.77% | outcome (HaCat) | max response (KB-3-1) 6.98% | max response (NIH3T3) -1.18%

Cc1noc2c1-c1ccccc1C(c1ccc(Cl)cc1)=N[C@H]2CC(N)=O
inactive: max response (CRL-7250) 1.75% | max response (HEK293) -4.39% | outcome (HaCat) | outcome (KB-3-1) | max response (NIH3T3) -0.413%

O=C(O)C(Cc1ccccc1)NC(=O)C1CCCN1 (stereo not drawn) (H-Pro-Phe-OH; configuration not given here)
inactive: max response (CRL-7250) -5.01% | max response (HEK293) 0.403% | max response (HaCat) -6.92% | outcome (KB-3-1) | outcome (NIH3T3)

CCC(C)/C=C(C)/C=C/C1=CC2=C(Cl)C(=O)C(C)(OC(C)=O)C(=O)C2=CN1C(CCC(=O)O)C(=O)O (stereo not given)
inactive: max response (CRL-7250) -2.2% | max response (HEK293) -1.69% | outcome (HaCat) | outcome (KB-3-1) | outcome (NIH3T3)

C=C1CC23CC1CCC2C12OC(=O)C(C)(C(O)C(O)C1O)C2C3C(=O)O (stereo not given)
inactive: max response (CRL-7250) -6.36% | max response (HEK293) -2% | max response (HaCat) 2.72% | outcome (KB-3-1) | outcome (NIH3T3)

C[C@@H]1O[C@@H](O[C@H]2[C@@H]3C=CO[C@@H](O[C@@H]4O[C@H](CO)[C@@H](O)[C@H](O)[C@H]4O)[C@@H]3[C@@]3(CO)O[C@@H]23)[C@H](O)[C@H](O)[C@H]1OC(=O)/C=C/c1ccc(O)cc1
inactive: max response (CRL-7250) -9.97% | max response (HEK293) 1.82% | outcome (HaCat) | max response (KB-3-1) -5.93% | max response (NIH3T3) -3.44%

COc1cc(/C=C/C(=O)O[C@@H]2O[C@H](CO)[C@@H](O)[C@H](O)[C@H]2O)ccc1O
inactive: max response (CRL-7250) 2.76% | outcome (HEK293) | max response (HaCat) 3.8% | max response (KB-3-1) -1.87% | max response (NIH3T3) 0.679%

COC(=O)C1=CO[C@@H](O[C@@H]2O[C@H](CO)[C@@H](O)[C@H](O)[C@H]2O)[C@@H]2C(C)CC(=O)[C@]12O (stereo not given in full)
inactive: max response (CRL-7250) 4.9% | max response (HEK293) -0.581% | outcome (HaCat) | max response (KB-3-1) 1.82% | outcome (NIH3T3)

NC(=O)[C@H](Cc1ccccc1)NC(=O)[C@H](CCCN=C(N)N)NC(=O)C12CC3CC(CC(C3)C1)C2
inactive: max response (CRL-7250) -2.98% | max response (HEK293) -11.4% | outcome (HaCat) | outcome (KB-3-1) | outcome (NIH3T3)

C/C=C/C=C/C(O)=C1/C(=O)[C@]2(C)C3/C(=C(O)/C=C/C=C/C)C(=O)C4(C)C1[C@]1(C)O[C@@]4(O)[C@@]3(C)O[C@@]12O
inactive: outcome (CRL-7250) | max response (HEK293) 2.27% | outcome (HaCat) | max response (KB-3-1) 0.929% | outcome (NIH3T3)

O=C(CCCCC1CCCCC1)N1CCC(c2cnc[nH]2)CC1
active: Potency (HEK293) 5.8 µM
inactive: max response (CRL-7250) -15.2% | outcome (HaCat) | max response (KB-3-1) -20.1% | outcome (NIH3T3)

CC1(C)CC[C@]2(C(=O)O[C@@H]3O[C@H](CO)[C@@H](O)[C@H](O)[C@H]3O)CC[C@]3(C)C(=CCC4[C@@]5(C)CC[C@H](O[C@@H]6O[C@H](C(=O)O)[C@@H](O)[C@H](O)[C@H]6OC6OC(CO)C(O)C(O)C6O)C(C)(C)C5CC[C@]43C)[C@@H]2C1 (stereo not given in full)
inactive: max response (CRL-7250) 3.56% | max response (HEK293) -12.1% | outcome (HaCat) | outcome (KB-3-1) | outcome (NIH3T3)

COc1cc(Nc2nc3ccccc3nc2NS(=O)(=O)c2cccc(NC(=O)c3ccc(C)c(OC)c3)c2)cc(OC)c1
inactive: max response (CRL-7250) -4.07% | max response (HEK293) -14.5% | outcome (HaCat) | max response (KB-3-1) -12.1% | outcome (NIH3T3)

Cc1cc(CO)c(O)c(C(=O)CC2CC(=O)NC(=O)C2)c1
inactive: outcome (CRL-7250) | max response (HEK293) 4.74% | max response (HaCat) -10.8% | outcome (KB-3-1) | outcome (NIH3T3)

Cc1cn(-c2cc(NC(=O)c3ccc(C)c(Nc4nccc(-c5cnccn5)n4)c3)cc(C(F)(F)F)c2)cn1
inactive: max response (CRL-7250) -3.34% | max response (HEK293) -20.5% | outcome (HaCat) | max response (KB-3-1) -2.9% | outcome (NIH3T3)

C=C1C(O)CC2C(C(=O)O)=COC(OC3OC(CO)C(O)C(O)C3OC(=O)/C=C\c3ccc(O)cc3)C12 (stereo not given)
inactive: max response (CRL-7250) 0.287% | max response (HEK293) -11.5% | outcome (HaCat) | max response (KB-3-1) 0.941% | outcome (NIH3T3)

CC(=O)OCC(Cc1ccccc1)NC(=O)C(Cc1ccccc1)NC(=O)c1ccccc1 (stereo not given)
inactive: outcome (CRL-7250) | max response (HEK293) -2.31% | outcome (HaCat) | max response (KB-3-1) -0.456% | outcome (NIH3T3)

C=CC1(C)C=C2CC[C@H]3[C@@](C)(C(=O)O)CCC[C@]3(C)C2CC1 (stereo not given in full)
inactive: max response (CRL-7250) -9.61% | max response (HEK293) 2.61% | max response (HaCat) 3.4% | max response (KB-3-1) 5.04% | outcome (NIH3T3)

CC(C)N(CCCNC(=O)Nc1ccc(C(C)(C)C)cc1)C[C@H]1O[C@@H](n2ccc3c(N)ncnc32)[C@H](O)[C@@H]1O
inactive: max response (CRL-7250) 1.45% | max response (HEK293) -23.8% | outcome (HaCat) | max response (KB-3-1) -3.09% | max response (NIH3T3) -13.2%

COC(=O)C1=CO[C@@H](O[C@@H]2O[C@H](CO)[C@@H](O)[C@H](O)[C@H]2O)[C@H]2[C@@H]1[C@H](O)C[C@]2(C)O
inactive: outcome (CRL-7250) | max response (HEK293) -1.47% | outcome (HaCat) | outcome (KB-3-1) | max response (NIH3T3) -11.4%

O=C(O)CC1CCC(c2ccc(NC(=O)c3nnc(Nc4ccc(F)c(F)c4)o3)cc2)CC1 (stereo not given)
inactive: max response (CRL-7250) 1.15% | max response (HEK293) 1.04% | outcome (HaCat) | outcome (KB-3-1) | outcome (NIH3T3)

O=C(O)Cc1cn([C@@H]2OC[C@@H](O[C@@H]3O[C@H](CO)[C@@H](O)[C@H](O)[C@H]3O)[C@H](O)[C@H]2O[C@@H]2O[C@H](CO)[C@@H](O)[C@H](O)[C@H]2O)c2ccccc12
inactive: max response (CRL-7250) -0.703% | max response (HEK293) 2.5% | outcome (HaCat) | max response (KB-3-1) 5.94% | outcome (NIH3T3)

COc1cc(Nc2nc3c(s2)CCCC3c2ccccc2)ccc1-n1cnc(C)c1 (stereo not given)
inactive: outcome (CRL-7250) | max response (HEK293) 3.81% | max response (HaCat) -4.18% | max response (KB-3-1) -3.56% | outcome (NIH3T3)

C=C1CCC2(OC1)OC1CC3C4CC=C5CC(O)CC(O[C@@H]6OC[C@H](OC(=O)C(O)C(C)CC)[C@H](O)[C@H]6O[C@@H]6O[C@@H](C)[C@H](O)[C@@H](O)[C@H]6O)C5(C)C4CCC3(C)C1C2C (stereo not given in full)
inactive: max response (CRL-7250) -2.78% | max response (HEK293) -1.63% | max response (HaCat) -7.88% | outcome (KB-3-1) | outcome (NIH3T3)
